A short description of assay [1]: qHTS assay to identify small molecule agonists of the vitamin D receptor (VDR) signaling pathway - cell viability counter screen (AID 743224). Also: series mostly up to about 63 µM; nearly all actives have a fitted effect of over 50% in size. An outline of the steps: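 Counter screen for cytotoxicity: VDR-bla cells at 2,000 cells/well, 16 h compound exposure, then CellTiter-Glo luminescence after the beta-lactamase measurement.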
A short description of assay [2]: qHTS assay to identify small molecule antagonists of the vitamin D receptor (VDR) signaling pathway - cell viability counter screen (AID 743225). Also: nearly all actives have a fitted effect of over 50% in size. In outline:
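Cytotoxicity toward the VDR-bla HEK 293T line was scored by ATP-based CellTiter-Glo luminescence, read in the wells already used for the beta-lactamase readout after 16 h compound treatment under 3 nM 1-alpha,25-dihydroxyvitamin D3 stimulation.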

Assay [3] can be described thus: qHTS assay to identify small molecule agonists of the NFkB signaling pathway (AID 1159509; active = well fitted curve in the direction sought with a large enough effect in the signal ratio in the repeat runs, not every such curve was filed as active; the % refers to the signal ratio; also: series mostly up to about 61 µM). An outline of the steps:
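Beta-lactamase reporter assay run in quantitative high-throughput format on an NF-kB-responsive ME-180 line, with 5 hr compound treatment and a FRET-based blue/green fluorescence readout.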

Assay [4] in a line: qHTS assay to identify small molecule agonists of the NFkB signaling pathway - cell viability counter screen (AID 1159515; calls by dose curve; also: series mostly up to about 61 µM; nearly all actives have a fitted effect of over 55% in size). An outline of the steps: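 Counter screen run alongside the NFkB-bla agonist assay: ME-180 reporter cells exposed to compounds for 5 hr, then lysed with CellTiter-Glo in the same wells. Luminescence, read after 30 min, reflects viable cells.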
Assay [5] can be described thus: qHTS assay to identify small molecule agonists of the endoplasmic reticulum stress response signaling pathway (AID 1159516; active = well fitted activation curve with a large enough effect in the signal ratio in the repeat runs, not every such curve was filed as active; the % refers to the signal ratio). In outline:
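For this screen, HeLa cells stably carrying beta-lactamase under the ER stress response element received test compounds, positive controls or DMSO for 5 hr at 37 C; B/G FRET substrate was then added and dual-wavelength emission recorded.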

A short description of assay [6]: qHTS assay to identify small molecule agonists of the endoplasmic reticulum stress response signaling pathway - cell viability counter screen (AID 1159517; calls by dose curve; also: series mostly up to about 61 µM; nearly all actives have a fitted effect of over 50% in size). In outline: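 Cytotoxicity of test compounds toward ESRE-bla HeLa cells was assessed after 5 hr exposure. The luminescent CellTiter-Glo signal was measured 30 min after reagent addition.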
Assay [7] can be described thus: qHTS assay to identify small molecule antagonists of the retinoid-related orphan receptor gamma (ROR-gamma) signaling pathway - cell viability counter screen (AID 1159520). Also: nearly all actives have a fitted effect of over 50% in size. An outline of the steps:
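Tet-on ROR gamma CHO cells (1,000/well) were plated 4 hr, given compounds in DMSO for 2 hr at 37 C, then induced with 1 uM final doxycycline for 16 hr. Viability was read as ATP by CellTiter-Glo luminescence after 30 min.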

For assay [8], the target named is Nuclear receptor ROR-gamma (Homo sapiens) (UniProt P51449). The assay is described as follows: qHTS assay to identify small molecule antagonists of the retinoid-related orphan receptor gamma (ROR-gamma) signaling pathway (AID 1159521). In outline: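 Readout: ONE-Glo luciferase luminescence, 30 min at room temperature. System: Tet-on RORγ CHO, RORE-LUC. Sequence: compound 2 h, doxycycline 1 uM final, 16 h at 37 C.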

A short description of assay [9]: qHTS assay to identify small molecule agonists of the AP-1 signaling pathway - cell viability counter screen (AID 1159525; calls by dose curve; also: nearly all actives have a fitted effect of over 55% in size). In outline: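 Each titration point was normalised to DMSO and tetra n-octyl ammonium bromide controls. The read was Cell Titer Glo luminescence after 30 min at RT, following 5 h compound exposure of ME-180 AP-1-bla cells at 37 °C.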
A short description of assay [10]: qHTS assay to identify small molecule agonists of the AP-1 signaling pathway (AID 1159526; calls by dose curve).
A short description of assay [11]: qHTS assay to identify small molecule agonists of the RXR signaling pathway - cell viability counter screen (AID 1159529). An outline of the steps:
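Tox21 10K compounds were tested for cytotoxicity against GeneBLAzer RXR-alpha HEK 293T cells grown in 2% charcoal-stripped FBS. Exposure lasted 16 hr at 37 C, 5% CO2; viability read by CellTiter-Glo luminescence.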

A short description of assay [12]: qHTS assay to identify small molecule antagonists of the retinoid acid receptor (RAR) signaling pathway - cell viability counter screen (AID 1159551). Also: nearly all actives have a fitted effect of over 35% in size. In outline: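 Measured by luminescent ATP detection, viability reflects C3RL4 cells treated 6 h at 37 C with test chemicals in the presence of 1 uM (final) retinol.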
Assay [13] is described as follows: qHTS assay to identify small molecule antagonists of the retinoic acid receptor (RAR) signaling pathway (AID 1159552; also: nearly all actives have a fitted effect of over 50% in size). An outline of the steps:
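Overnight-plated C3RL4 reporter cells get compound, then retinol to 1 uM final; plates sit 6 hr at 37 C, 5% CO2. A luciferase reagent is added and light output recorded after 30 min at room temperature.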

The target of assay [14] is Retinoic acid receptor RXR-alpha (Homo sapiens) (UniProt P19793). The assay is described as follows: qHTS assay to identify small molecule agonists of the RXR signaling pathway (AID 1159527; calls by dose curve; also: nearly all actives have a fitted effect of over 35% in size). In outline:
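Reporter activation is measured as beta-lactamase activity via FRET substrate cleavage (emission 460/530 nm) in HEK 293T cells expressing an RXR-alpha-driven bla construct, following 16 hr compound exposure at 37 C.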

Assay [15] in a line: qHTS assay to identify small molecule agonists of the retinoic acid receptor (RAR) signaling pathway (AID 1159553). Also: potency is read from the fitted curve at half-maximal effect. An outline of the steps: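 6 hr compound exposure (DMSO vehicle) of overnight-plated C3RL4 RARE-luc cells at 37 C; luminescence quantified after 30 min RT with luciferase reagent.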

Data on 11 molecules can be found in PubChem BioAssay (Tox21).

Results filed as inconclusive are left out. Values without a mark were called inactive. Active and inactive are the calls of the source. Unless noted, calls follow the shape of the dose curve; as a rule, active = well fitted curve in the direction sought with a large enough effect in the repeat runs; inconclusive = weak or mixed curves; inactive = no such curve, though single readings can be large; an effect the other way counts as inactive or inconclusive.

Retinoic acid receptor RXR-alpha (Homo sapiens), sequence (P19793 whole entry, looked up): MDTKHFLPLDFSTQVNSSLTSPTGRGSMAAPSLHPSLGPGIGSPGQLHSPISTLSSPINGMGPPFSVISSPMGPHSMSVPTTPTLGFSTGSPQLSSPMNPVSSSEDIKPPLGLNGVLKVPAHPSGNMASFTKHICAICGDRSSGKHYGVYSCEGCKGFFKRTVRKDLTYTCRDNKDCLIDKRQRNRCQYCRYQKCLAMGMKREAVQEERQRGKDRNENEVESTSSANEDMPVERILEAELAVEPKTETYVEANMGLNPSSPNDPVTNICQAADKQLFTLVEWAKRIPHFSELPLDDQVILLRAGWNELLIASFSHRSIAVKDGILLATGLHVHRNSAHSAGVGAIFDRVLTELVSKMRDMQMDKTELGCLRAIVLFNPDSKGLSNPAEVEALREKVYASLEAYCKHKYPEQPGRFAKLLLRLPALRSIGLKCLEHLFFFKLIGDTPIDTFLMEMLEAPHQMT

Consider `CC1(C)C(=O)NC(=O)NC1=O`, for which the Potency entry in assay [1], in [6], in [7], in assay [8], in [9] and in assay [11] was “inactive” throughout. In addition, the Potency entry in assay [12] was “inactive”. Also, the call in assay [2], in [3], in assay [4], in [5] and in assay [10] was inactive.
Turning to `N#CCNCC#N`, the Potency entry in assay [1], in assay [6], in assay [7], in assay [8], in assay [9] and in [11] was “inactive” throughout. Also, in [12], the Potency entry was “inactive”. For the same molecule, the call in assay [2], in assay [3], in [4], in [5] and in assay [10] was inactive.
Consider `[Cl][Sn]([Cl])([Cl])[Cl]`, for which the Potency result in assay [1], in [6], in assay [7], in [8], in assay [9] and in assay [11] was “inactive” each time. Further, the Potency entry in assay [12] was “inactive”. The molecule was called inactive in assay [3], in [4], in assay [5] and in assay [10].
Take `CCOP(=S)(OCC)Oc1cc(-c2ccccc2)on1`: the Potency entry in [1], in assay [6], in assay [7], in [8], in assay [9] and in assay [11] was “inactive” each time. For the same molecule, the Potency entry in assay [12] and in assay [13] was “inactive” in each case. Besides, the call in [3], in [4], in [5] and in [10] was inactive.
Regarding `CCc1cc2c(s1)-n1c(C)nnc1CN=C2c1ccccc1Cl`, the Potency entry in [1], in assay [6], in [7], in assay [8], in [9] and in [14] was “inactive” in each case. Further, the Potency result in [11] and in [12] was “inactive” in each case. In addition, the molecule was called inactive in assay [2], in assay [3], in [4], in assay [5] and in [10].
Consider `CC1(C)CON(Cc2ccccc2Cl)C1=O`, for which the result in [2], in assay [3], in assay [4], in assay [5] and in assay [10] was inactive. Further, the Potency result in [6], in [7], in assay [8], in assay [9], in assay [11] and in assay [12] was “inactive” throughout. Moreover, the Potency result in [13] was “inactive”. In addition, the Potency in assay [15] was 68.6 µM (active).
For `CNC(=O)Oc1ccc(N(C)C)c(C)c1`, the Potency entry in [1], in assay [6], in assay [7], in [8], in assay [9] and in assay [11] was “inactive” in each case. Also, the Potency entry in assay [12] and in assay [15] was “inactive” in each case. The outcome in assay [2], in assay [3], in [4], in [5] and in assay [10] was inactive.
For the molecule `N#CC(O)c1ccccc1` (stereo not drawn), the Potency entry in assay [1], in assay [6], in [7], in [8], in [9] and in assay [11] was “inactive” each time. The Potency entry in assay [12] is “inactive”. Moreover, the molecule was called inactive in assay [3], in assay [4], in assay [5] and in [10].
Take `NC(=O)O`: the Potency entry in assay [1], in assay [6], in [7], in [8], in assay [9] and in assay [11] was “inactive” each time. In addition, the Potency result in assay [12] is “inactive”. Also, the result in assay [3], in [4], in assay [5] and in assay [10] was inactive.
`Nc1cnn(-c2ccccc2)c(=O)c1Cl`: the Potency entry in assay [1], in [6], in assay [7], in [8], in assay [9] and in assay [11] was “inactive” throughout. Moreover, in assay [12], the Potency result is “inactive”. The outcome in assay [2], in assay [3], in assay [4], in [5] and in [10] was inactive.
`O=C(Cc1ccccc1)OCc1ccccc1`: the Potency result in assay [1], in [6], in assay [7], in assay [8], in assay [9] and in assay [11] was “inactive” in each case. The Potency result in assay [12] and in assay [13] was “inactive” throughout. Besides, the call in [3], in assay [4], in [5] and in [10] was inactive. Also, the Potency in [15] is 61.6 µM (active).
